PubChem BioAssay

What was measured:
[1] = test system: Botulinum neurotoxin type F light chain protease (Clostridium botulinum); test: Clostridium botulinum type F light chain protease inhibitors, microsphere substrate cleavage, validation (AID 588459); details: multiplex microsphere protease substrate cleavage assay, flow cytometry; at 10 µM; stronger effect = higher value
[2] = molecular target: Botulinum neurotoxin type A (Clostridium botulinum) (UniProt P0DPI0); test: BoNT/A light chain protease inhibitors, biochemical, multiplex microsphere flow cytometry, validation set (AID 588460); details: at 10 µM, stronger effect = higher value
[3] = molecular target: Lethal factor (Bacillus anthracis) (UniProt P15917); test: Bacillus anthracis lethal factor inhibition, microsphere flow cytometry protease assay, validation at 10 µM (AID 588461); details: multiplex microsphere protease cleavage assay, stronger effect = higher value

Measured: inhibition

Cc1ccc(SCC(=O)Nc2nccs2)cc1
inactive: [1] -4.8% | [2] -0.5% | [3] -5.6%

O=C(NCCc1ccccc1)C1CCN(C2CCN(Cc3ccco3)CC2)CC1
inactive: [1] -0.8% | [2] -0.7% | [3] -9.8%

C=CCc1ccc(OCC(O)COc2ccc(CC=C)cc2OC)c(OC)c1
inactive: [1] 5.2% | [2] -0.2% | [3] -6.2%

CC(C)C12CN3CC(C(C)C)(CN(C1)C31C(=O)Nc3ccccc31)C2=O (stereo not given)
inactive: [1] 0.1% | [2] 0.7% | [3] 9%

COc1ccc(OC)c(C(=O)c2coc3ccc(O)cc23)c1
inactive: [1] -0.5% | [2] -1.6% | [3] 7%

CCOCCCNCc1cn(-c2ccc(F)cc2F)nc1-c1ccccc1C
inactive: [1] -0.4% | [2] -1.9% | [3] -0.3%

C/C(=N\NC(=O)c1ccccc1[N+](=O)[O-])c1ccc(Br)s1
inactive: [1] 1.5% | [2] 1.6% | [3] 5.5%

CC1(C)Oc2ccc(C#N)cc2[C@@H](N2CCCC2=O)[C@@H]1O
inactive: [1] 3% | [2] 0.5% | [3] 5.1%

COc1cccc(-n2c(C)c3c(OC)cccc(=O)c3c2C)c1
inactive: [1] -8.1% | [2] -0.7% | [3] -13.5%

C[C@]12CC[C@@H]3c4ccc(O)cc4CC[C@H]3[C@@H]1CC[C@@H]2O
inactive: [1] 3.3% | [2] 1.1% | [3] -1.3%

Cc1ccc([N+](=O)[O-])cc1NC1OC(CO)C(O)C1O (stereo not given)
inactive: [1] 1.5% | [2] -1.1% | [3] -1.7%

Cc1ccc(CSCC(=O)N2CCCC2)cc1
inactive: [1] 2.8% | [2] -0.3% | [3] 0%

CC[N+](C)(CC)CCOC(=O)C(O)(c1ccccc1)C1CCCCC1 (stereo not given)
inactive: [1] 4.8% | [2] 1.4% | [3] -1.1%

COC(=O)c1cc(-c2ccc(OC)c(OC)c2)on1
inactive: [1] 6.2% | [2] 1.7% | [3] 0.1%

O=C(O)C1CSC(c2ccco2)N1 (stereo not given)
inactive: [1] -2.3% | [2] -2.5% | [3] -0.8%

COc1ccc(C(=O)O)cc1F
inactive: [1] -1.9% | [2] -0.6% | [3] -1.1%

Cc1cccc(NC(=O)c2cc3ccccc3o2)c1
inactive: [1] 1.3% | [2] -0.4% | [3] -2.2%

OC(CCN1CCCC1)(c1ccccc1)C1CCCCC1 (stereo not given)
inactive: [1] -0.8% | [2] -0.7% | [3] -2.2%

CCOC(=O)c1c(C)oc2c1C(=O)c1ccccc1C2=O
inactive: [1] 3.1% | [2] 1.4% | [3] -9.3%

Clc1ccc2c(c1)C(N1CCNCC1)=Nc1ccccc1O2
inactive: [1] 3.1% | [2] 2.2% | [3] -6.2%

CCO/C([O-])=N/c1c[n+](N2CCOCC2)no1
inactive: [1] 0.3% | [2] 0.5% | [3] -5.4%

c1ccc2[nH]c(-c3cscn3)nc2c1
inactive: [1] 1.2% | [2] 0.1% | [3] -4%

CCCC(=O)Nc1ncnc2c1ncn2[C@@H]1O[C@@H]2COP(=O)(O)O[C@H]2[C@H]1OC(=O)CCC
inactive: [1] -0.5% | [2] -1% | [3] -2.7%

O=C(NCCO)c1ccc2[nH]c3ccccc3c2c1
inactive: [1] 0.6% | [2] 0.1% | [3] 5.3%

O=C(O)COc1ccc2occ(C(=O)c3ccccc3)c2c1
inactive: [1] -1.3% | [2] 0.2% | [3] 4.6%

NS(=O)(=O)c1cc2c(cc1Cl)NC(CSCc1ccccc1)=NS2(=O)=O
inactive: [1] -4.8% | [2] 0% | [3] -2.3%

CC(C)(C)OC(=O)COc1cc(OCC(=O)OC(C)(C)C)c2c(=O)cc(-c3ccccc3)oc2c1
inactive: [1] 1.4% | [2] 0.8% | [3] -7.2%

Cc1cccc(C)c1NC(=O)C1CCCCN1C (stereo not given)
inactive: [1] -3.1% | [2] -0.1% | [3] -7.9%

CCn1cc(CN2N=C(C)CC2c2ccccc2)c(C)n1 (stereo not given)
inactive: [1] -0.5% | [2] 0% | [3] -2.2%

CCOc1ccc(N2C(=O)CNC2=S)cc1
inactive: [1] -1.7% | [2] -1.5% | [3] -3.8%

COc1ccc2nc(Nc3nc(CSc4ccc(C)cc4)cc(=O)[nH]3)nc(C)c2c1
inactive: [1] 0.6% | [2] -0.3% | [3] 2%

COc1ccc(NC(=O)C2CSC3c4ccccc4C(=O)N23)cc1 (stereo not given)
inactive: [1] -0.5% | [2] -0.2% | [3] -3.8%

COC(=O)c1cc(-c2ccc(C)o2)nc2ccccc12
inactive: [1] 1.8% | [2] 2% | [3] 2.2%

COc1cc2cc(C)nc(Cc3cccc4ccccc34)c2cc1OC
inactive: [1] 5.3% | [2] 1.3% | [3] 3.2%

Cc1cccc2c1CC(C)(C)N/C2=C\C(N)=O
inactive: [1] 1% | [2] 1% | [3] -3.4%

COc1ccc(NC(=O)N2CCCCC2c2cccnc2)cc1 (stereo not given)
inactive: [1] 2.7% | [2] 0.7% | [3] -0.9%

CC(=O)OCC(=O)[C@@]1(O)CC[C@H]2[C@@H]3CCC4=CC(=O)CC[C@]4(C)[C@H]3[C@@H](O)C[C@@]21C
inactive: [1] -3.3% | [2] -3.5% | [3] -5.1%

Cc1[nH]c2ccccc2c1C(=O)CN1CCCC1
inactive: [1] 0.8% | [2] 0.2% | [3] -1.1%

COCCOC(=O)C1=C(N)OC2=C(C(=O)CCC2)C1c1cccnc1 (stereo not given)
inactive: [1] -3.2% | [2] 0% | [3] -0.9%

COc1cc(C2Nc3ccccc3NC3=C2C(=O)CC(c2ccc(OC)c(OC)c2)C3)ccc1O (stereo not given)
inactive: [1] -5.5% | [2] -0.9% | [3] 0%

C[N+]1(C2CCC3CCCC2C3O)CCCCC1 (stereo not given)
inactive: [1] 1.7% | [2] 2.4% | [3] -3.7%

Cc1ccc2[nH]c3c(c2c1)CCNC3=O
inactive: [1] -0.6% | [2] -0.5% | [3] -6.6%

CC1(C(=O)O)CCC(C(=O)NC2CCCCCC2)C1(C)C (stereo not given)
inactive: [1] -6.8% | [2] -1.2% | [3] -7.7%

O=C(Nc1cccc(C(=O)O)c1)/C(=C\c1ccccc1)NC(=O)c1ccccc1
inactive: [1] 1.8% | [2] 0.3% | [3] -0.8%

Cc1cccc(C2=N/C(=C\c3cccnc3)C(=O)O2)c1
inactive: [1] -1.1% | [2] 1.9% | [3] 3.7%

COc1cc(CNCCc2c[nH]c3ccccc23)cc(Cl)c1OCC(N)=O
inactive: [1] -3.4% | [2] 0% | [3] -5.2%

O=C(O)/C=C/c1ccc(O)c(O)c1
inactive: [1] -0.3% | [2] -0.4% | [3] -1.7%

O=Cc1ccc(OC(=O)c2cccnc2)cc1
inactive: [1] 0.2% | [2] -0.7% | [3] -3.8%

Cc1ccc(-c2nnc(-c3ccc4c(c3)OCO4)o2)cc1
inactive: [1] -1% | [2] -0.1% | [3] -8%

CCN(CC)CCCNC(=O)C1c2ccccc2Oc2ccccc21
inactive: [1] 4.2% | [2] 0.7% | [3] -0.4%

COc1ccc(-c2noc(CCc3ccccc3)n2)cc1
inactive: [1] -8.8% | [2] -1.1% | [3] -11%

COc1ccc2c(CCNC(=O)c3ccc([N+](=O)[O-])cc3)c[nH]c2c1
inactive: [1] 1.6% | [2] -0.5% | [3] -5%

Cc1[nH]nc(-c2ccc(O)cc2O)c1Oc1ccccc1
inactive: [1] 0.6% | [2] -0.4% | [3] -5.3%

OCCOCCN1CCN(C(c2ccccc2)c2ccc(Cl)cc2)CC1 (stereo not given)
inactive: [1] 0.1% | [2] -1.8% | [3] 1.1%

CC(=O)OC1c2c(ccc3ccc(=O)oc23)OC(C)(C)C1OC(=O)CC(C)C (stereo not given)
inactive: [1] -0.2% | [2] -1.5% | [3] -3.2%
